# Values joined by “and” are separate entries in the source; they are usually repeats but may differ in a detail not shown here. Identical values can stand only once. Among all 260,000 compounds or so, about 1,500 (0.58%) were called active. About 5% were inconclusive and are not listed.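 The calls were made as follows: active = inhibition above a set limit at one or more doses, reproduced on every date tested; inconclusive = results disagree between test dates, or hit never tested in dose response; inactive = the rest.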 The list is a sample of the results. Potency and affinity values are given separately.
# Target: Virion infectivity factor (Human immunodeficiency virus type 1 group M subtype B (isolate BH10)) + Virion infectivity factor (Human immunodeficiency virus type 1 group M subtype B (isolate BRU/LAI)) + Virion infectivity factor (Human immunodeficiency virus type 1 group M subtype B (isolate PCV12)) + Virion infectivity factor (Human immunodeficiency virus type 1 group M subtype B (isolate HXB2)) + DNA dC->dU-editing enzyme APOBEC-3G (Homo sapiens) (UniProt P69720+P69721+P69722+P69723+Q9HC16)
# Test: HIV-1 Vif–A3G interaction blockers – biochemical, TR-FRET, GST-Vif 1-94, biotin-A3G peptide, dose response retest, primary screen (AID 1117319);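 also: Vif residues 1-94 fused to GST binding biotinylated APOBEC3G peptide 110-148; 0% = full assay without inhibitor and 100% = GST in place of GST-Vif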
# Details: TR-FRET GST-Vif / biotin-A3G peptide binding; stronger effect = higher value
row,Compound,inhibition
1,CCC(C)(C)n1nnnc1C(c1ccc2ncccc2c1)N1CCN(c2nc3ccccc3s2)CC1 (stereo not given),-9.25% (inactive) and 0.75% (inactive)
2,CCC(C)(C)n1nnnc1C(c1ccc2ncccc2c1)N1CCCCCC1 (stereo not given),2.63% (inactive)
3,CCOC(=O)C(=O)NC(C)c1ccccc1 (stereo not given),1.23% (inactive)
4,N#CC(C#N)=C1C(=O)N(CCN2CCOCC2)c2ccccc21,19.1% (inactive)
5,COc1ccc(CCNCc2ccc(OCc3ccc(Cl)nc3)c(OC)c2)cc1OC,5.39% (inactive)
6,COc1cc(CNCCc2ccccc2)ccc1OCc1ccc(Cl)nc1,2.97% (inactive)
7,CCOc1cccc2sc(N(CCCN(C)C)C(=O)c3ccc(S(=O)(=O)N4CCCCCC4)cc3)nc12,-5.19% (inactive)
8,O=C(Nc1ccc(NS(=O)(=O)c2ccccc2)cc1)c1ccccc1Cl,9.4% (inactive)
9,CCc1ccccc1NC(=O)Nc1ccc2c(c1)OCO2,-3.87% (inactive)
10,Cn1cccc1C(=O)NC(=O)COC(=O)C12CC3CC(CC(O)(C3)C1)C2,9.63% (inactive)
11,Cn1cccc1C(=O)NC(=O)COC(=O)CC12CC3CC(CC(C3)C1)C2,-0.55% (inactive)
12,COc1ccc(Br)cc1/C=N/NC(=O)c1cccnc1,4.05% (inactive)
13,O=C(O)CCN1C(=O)/C(=C\c2ccc(-c3nc4ccccc4s3)o2)SC1=S,32.3% (inactive)
14,O=C(O)C(Cc1ccccc1)N1C(=O)/C(=C/c2cccs2)SC1=S (stereo not given),24.3% (inactive)
15,O=C(O)C(Cc1ccccc1)N1C(=O)/C(=C/c2ccccc2)SC1=S (stereo not given),-5.34% (inactive)
16,O=C(O)CCN1C(=O)/C(=C/c2ccc(-c3nc4ccccc4s3)o2)SC1=S,1.36% (inactive)
17,CCC(C(=O)O)N1C(=O)/C(=C/C(C)=C/c2ccccc2)SC1=S (stereo not given),-2.68% (inactive)
18,O=C(O)CN1C(=O)/C(=C/C=C/c2ccccc2)SC1=S,5.16% (inactive)
19,CCOc1cc(C2NC(=O)NC(C)=C2C(=O)OCc2ccccc2)ccc1O (stereo not given),0.18% (inactive)
20,CCOC(=O)N1CCN(Cc2nc3c(c(=O)[nH]c(=O)n3C)n2Cc2ccccc2C)CC1,23.6% (inactive)
21,O=C(CNC(=O)c1ccccc1)Nc1ccsc1C(=O)O,-11.3% (inactive)
22,COc1ccc(Cc2noc(CN3CCNC(=O)CC3)n2)cc1OC,3.31% (inactive)
23,O=c1c2nnn(Cc3ccccc3)c2ncn1C/C=C/c1ccccc1,-0.52% (inactive)
24,Nc1ccc2c3c(ccc([N+](=O)[O-])c13)CC2,-1.18% (inactive)
25,CC(=O)c1ccc2c3c(ccc([N+](=O)[O-])c13)CC2,-4.85% (inactive)
